What was measured:
Conditions in all cases: concentration: 1 μM, replicates: in singlicate; n = 1
[1] = system: FGFR1
[2] = system: FGFR2
[3] = system: FGFR3
[4] = system: FGFR4
[5] = system: FGR
[6] = system: FLT1
[7] = system: FLT3-autoinhibited
[8] = system: FLT3
[9] = system: FLT4
[10] = system: FRK
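Also: KINOMEscan kinase panel screen.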

Compound	%Inh [1]	%Inh [2]	%Inh [3]	%Inh [4]	%Inh [5]	%Inh [6]	%Inh [7]	%Inh [8]	%Inh [9]	%Inh [10]
CN1CCN(Cc2ccc(NC(=O)Nc3ccc(N(C)c4ccnc(Nc5ccc(CS(C)(=O)=O)cc5)n4)cc3)cc2)CC1.Cl [GW827654]	5%	23%	9%	0%	49%	99.8%	95.2%	99.8%	100%	84%
Cl.O=C(Nc1ccc(Oc2ccc3[nH]c(NC(=O)c4ccco4)nc3c2)cc1)Nc1cc(C(F)(F)F)ccc1F [GW683134]	40%	77%	36%	12%	24%	98.5%	25%	99.4%	99.9%	77%
COc1ccc(C2=C(Nc3cccc(O)c3)C(=O)NC2=O)cc1 [SB-390766]	0%	0%	0%	27%	0%	5%	0%	0%	35%	11%
NCCC(NC(=O)c1cc(Br)c(-c2ccnc3[nH]ccc23)s1)c1ccccc1.O=C(O)C(F)(F)F.O=C(O)C(F)(F)F (stereo not drawn) [GSK1307810]	73%	74%	45%	36%	13%	73%	25%	88%	39%	22%
COc1cccc(C2=C(Nc3cccc(O)c3)C(=O)NC2=O)c1 [SB-390771]	0%	29%	28%	19%	33%	22%	0%	3%	20%	11%
COc1cccc2c(-c3ccncc3)c(-c3ccc(F)cc3)nn12 [GW468513]	11%	0%	1%	0%	13%	29%	0%	22%	13%	5%
CC(C)c1nc(-c2cccc(NS(=O)(=O)c3c(F)cccc3F)c2)c(-c2ccnc(Nc3ccc(N4CCOCC4)nc3)n2)s1.Cl [GSK1723980]	14%	0%	4%	0%	98.4%	98.3%	0%	66%	99.9%	96.3%
Cc1ccc(C)c(NC(=O)Nc2ccc(C)c(-c3ccc(C(=O)Nc4ccncc4)cc3)c2)c1 [GSK1398473]	0%	0%	10%	3%	16%	48%	0%	91.8%	39%	50%
Cl.Cl.NCC(NC(=O)c1cc(-c2cccnc2)c(-c2ccnc3[nH]ccc23)s1)c1ccccc1 (stereo not drawn) [GSK1323434]	8%	0%	39%	6%	42%	17%	0%	5%	0%	15%

Source: article PMC5540273 (PLoS ONE, 2017)
